# From the supplement of paper PMC8728848
# About 410 targets per protein were measured; listed, in parts, are those with the strongest signals and a random draw of the rest.
# B1: StdA (Salmonella typhimurium), Q8Z3Z0 (protein)
# chain: MAAAGMMYGASVFAADTTPTAGPFGSGKILFTGTITNSPCDIAPGDDAITVPFGQISYRKLNTANATTDSKPFTIHLQNCAFDPNETTIAGSAGKMSKVTVSFSGTADTSGKAYVSTGSAQHVGVQLLKGDNTSLITPNTPMPDGDAQQLQAGNNELNFFARLIALTDAATPGDVNASVTYTLKYL
# Key:
# Assay in all cases: glycan array binding signal (z-score within array); higher = stronger binding
# Details in all cases: glycan notation: IUPAC condensed, linker removed
# Fuc(a1-2)Gal(b1-3)GlcNAc = biological target: Fuc(a1-2)Gal(b1-3)GlcNAc
# Outline: (§1)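 From the Consortium for Functional Glycomics database, 3228 arrays were curated, keeping only those whose protein sequence was available. Binding is given as a within-array Z-score averaged across arrays sharing a protein sequence and across linkers. Negative Z-scores can be read as non-binding.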
# [1] = biological target: Fuc(a1-2)Gal(b1-3)GlcNAc(b1-2)Man(a1-3)[Fuc(a1-2)Gal(b1-3)GlcNAc(b1-2)Man(a1-6)]Man(b1-4)GlcNAc(b1-4)GlcNAc
# Outline: as §1
# Fuc(a1-2)Gal(b1-4)Glc6S = biological target: Fuc(a1-2)Gal(b1-4)Glc6S
# Outline: as §1
# [2] = biological target: Fuc(a1-2)Gal(b1-4)GlcNAc(b1-3)Gal(b1-4)GlcNAc(b1-3)Gal(b1-4)GlcNAc
# Outline: as §1
# [3] = biological target: Fuc(a1-2)Gal(b1-4)[Fuc(a1-3)]GlcNAc(b1-2)Man(a1-3)[Fuc(a1-2)Gal(b1-4)[Fuc(a1-3)]GlcNAc(b1-2)Man(a1-6)]Man(b1-4)GlcNAc(b1-4)GlcNAc
# Outline: as §1
# [4] = biological target: Fuc(a1-2)[Gal(a1-3)]Gal(b1-4)GlcNAc(b1-2)Man(a1-3)[Fuc(a1-2)[Gal(a1-3)]Gal(b1-4)GlcNAc(b1-2)Man(a1-6)]Man(b1-4)GlcNAc(b1-4)GlcNAc
# Outline: as §1
# [5] = biological target: Fuc(a1-3)[Gal3S(b1-4)]Glc6S
# Outline: as §1
# [6] = biological target: Fuc(a1-3)[Gal3S(b1-4)]GlcNAc
# Outline: as §1
# [7] = biological target: Fuc(a1-3)[Neu5Ac(a2-3)]Gal(b1-4)GlcNAc(b1-3)GalNAc
# Outline: as §1
# Gal(a1-3)Gal(b1-4)Glc = biological target: Gal(a1-3)Gal(b1-4)Glc
# Outline: as §1
# [8] = biological target: Gal(a1-3)Gal(b1-4)[Fuc(a1-3)]GlcNAc(b1-2)Man(a1-3)[Gal(a1-3)Gal(b1-4)[Fuc(a1-3)]GlcNAc(b1-2)Man(a1-6)]Man(b1-4)GlcNAc(b1-4)GlcNAc
# Outline: as §1
# [9] = biological target: Gal(b1-3)[Fuc(a1-4)]GlcNAc(b1-2)Man(a1-3)[Gal(b1-3)[Fuc(a1-4)]GlcNAc(b1-2)Man(a1-6)]Man(b1-4)GlcNAc(b1-4)GlcNAc
# Outline: as §1
# Gal3S6S(b1-4)GlcNAc6S = biological target: Gal3S6S(b1-4)GlcNAc6S
# Outline: as §1
# Gal6S(b1-4)GlcNAc6S = biological target: Gal6S(b1-4)GlcNAc6S
# Outline: as §1
# [10] = biological target: GalNAc(b1-3)Gal(a1-4)Gal(b1-4)GlcNAc(b1-3)Gal(b1-4)Glc
# Outline: as §1
# [11] = biological target: GalNAc(b1-4)GlcNAc(b1-2)Man(a1-3)[GalNAc(b1-4)GlcNAc(b1-2)Man(a1-6)]Man(b1-4)GlcNAc(b1-4)GlcNAc
# Outline: as §1
# [12] = biological target: GlcNAc(b1-3)[GlcNAc(b1-6)]GalNAc
# Outline: as §1
# [13] = biological target: GlcNAc(b1-6)Gal(b1-4)GlcNAc
# Outline: as §1
# GlcNAc3Prop(b1-4)GlcNAc = biological target: GlcNAc3Prop(b1-4)GlcNAc
# Outline: as §1
# [14] = biological target: GlcNAc6S(b1-3)Gal(b1-4)GlcNAc
# Outline: as §1
# [15] = biological target: Man(a1-2)Man(a1-2)Man(a1-6)[Man(a1-3)]Man
# Outline: as §1
# [16] = biological target: Man(a1-2)Man(a1-3)[Man(a1-2)Man(a1-6)]Man
# Outline: as §1
# [17] = biological target: Man(a1-3)[Man(a1-6)]Man(a1-6)[Man(a1-2)Man(a1-3)]Man(b1-4)GlcNAc(b1-4)GlcNAc
# Outline: as §1
# [18] = biological target: Man(a1-3)[Man(a1-6)]Man(a1-6)[Man(a1-3)]Man(b1-4)GlcNAc(b1-4)GlcNAc
# Outline: as §1
# Neu5Ac(a2-3)Gal(b1-4)Glc = biological target: Neu5Ac(a2-3)Gal(b1-4)Glc
# Outline: as §1
# [19] = biological target: Neu5Ac(a2-3)Gal(b1-4)GlcNAc6S
# Outline: as §1
# [20] = biological target: Neu5Ac(a2-3)Gal(b1-4)[Fuc(a1-3)]GlcNAc
# Outline: as §1
# [21] = biological target: Neu5Ac(a2-3)Gal6S(b1-4)GlcNAc
# Outline: as §1
# [22] = biological target: Neu5Ac(a2-3)Gal6S(b1-4)[Fuc(a1-3)]GlcNAc
# Outline: as §1
# [23] = biological target: Neu5Ac(a2-3)[GalNAc(b1-4)]Gal(b1-4)GlcNAc
# Outline: as §1
# [24] = biological target: Neu5Ac(a2-6)Gal(b1-4)GlcNAc(b1-3)Gal(b1-3)GlcNAc
# Outline: as §1
# [25] = biological target: Neu5Ac(a2-6)Gal(b1-4)GlcNAc(b1-3)Gal(b1-4)GlcNAc
# Outline: as §1
# [26] = biological target: Neu5Ac(a2-6)Gal(b1-4)GlcNAc(b1-3)Gal(b1-4)[Fuc(a1-3)]GlcNAc(b1-3)Gal(b1-4)[Fuc(a1-3)]GlcNAc
# Outline: as §1
binder,measurement,setting,value
B1,glycan array binding signal (z-score),Fuc(a1-2)Gal(b1-3)GlcNAc,-0.15
same,glycan array binding signal (z-score),[1],10.3
same,glycan array binding signal (z-score),Fuc(a1-2)Gal(b1-4)Glc6S,0.205
same,glycan array binding signal (z-score),[2],0.168
same,glycan array binding signal (z-score),[3],2.3
same,glycan array binding signal (z-score),[4],-0.604
same,glycan array binding signal (z-score),[5],6.5
same,glycan array binding signal (z-score),[6],0.034
same,glycan array binding signal (z-score),[7],4.78
same,glycan array binding signal (z-score),Gal(a1-3)Gal(b1-4)Glc,0.257
same,glycan array binding signal (z-score),[8],4.97
same,glycan array binding signal (z-score),[9],5.67
same,glycan array binding signal (z-score),Gal3S6S(b1-4)GlcNAc6S,-0.494
same,glycan array binding signal (z-score),Gal6S(b1-4)GlcNAc6S,-0.164
same,glycan array binding signal (z-score),[10],0.837
same,glycan array binding signal (z-score),[11],3.5
same,glycan array binding signal (z-score),[12],0.036
same,glycan array binding signal (z-score),[13],0.557
same,glycan array binding signal (z-score),GlcNAc3Prop(b1-4)GlcNAc,-0.424
same,glycan array binding signal (z-score),[14],1.03
same,glycan array binding signal (z-score),[15],-0.088
same,glycan array binding signal (z-score),[16],-0.749
same,glycan array binding signal (z-score),[17],-0.109
same,glycan array binding signal (z-score),[18],-0.131
same,glycan array binding signal (z-score),Neu5Ac(a2-3)Gal(b1-4)Glc,-0.372
same,glycan array binding signal (z-score),[19],-0.404
same,glycan array binding signal (z-score),[20],-0.614
same,glycan array binding signal (z-score),[21],-0.214
same,glycan array binding signal (z-score),[22],-0.437
same,glycan array binding signal (z-score),[23],-0.022
same,glycan array binding signal (z-score),[24],-0.819
same,glycan array binding signal (z-score),[25],-0.14
same,glycan array binding signal (z-score),[26],0.009
